Compounds with a hit are over-represented: about 21% of the library has one in this group of screens.
Shiga inhibitor: A qHTS for Small Molecule Inhibitors of Shiga Toxin. Vero cells, Shiga toxin protein synthesis inhibition reporter. inhibition, % at 38.7 µM. 290,000 tested, 9.2% active. AID 2315, 2010; in the data active = inhibition mostly above about 28%, no sharp cut-off; inactive = mostly below about 43%; also: 0% is about no effect
Pf growth 48h: Primary qHTS for delayed death inhibitors of the malarial parasite plastid, 48 hour incubation. P. falciparum luciferase growth in erythrocytes, 48 h. Potency, µM (series often up to 28.7 µM), without a hit: top-dose activity change, negative = inhibition, hits mostly inhibitors. 310,000 tested, 5.9% active. AID 504832, 2011; also: potency is read from the fitted curve at half-maximal effect; % is scaled to controls: 0 for no effect and ±100 for the full control effect
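Read-out is firefly luciferase luminescence from an integrated reporter in P. falciparum, so falling signal marks reduced parasite growth. Infected erythrocytes were at 2% hematocrit and 0.1% parasitemia (final) in Albumax-supplemented RPMI 1640.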
Pf growth 96h: Primary qHTS for delayed death inhibitors of the malarial parasite plastid, 96 hour incubation; P. falciparum luciferase reporter growth, 96 h; Potency, µM (doses to about 28.7 µM), for the others: at the top dose activity change, negative = inhibition, most hits filed as inhibitors; 320,000 tested, 6.9% active; also: potency is read from the fitted curve at half-maximal effect; % is scaled to controls: 0 for no effect and ±100 for the full control effect
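Two-generation exposure (96 h) targets delayed-death phenotype. Reporter parasites carrying integrated firefly luciferase, in red cells at 2% hematocrit and 0.05% parasitemia final, kept at 37 C, 5% CO2; luminescence loss indicates inhibition.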
CHX counter: Cycloheximide Counterscreen for Small Molecule Inhibitors of Shiga Toxin; cell reporter, cycloheximide protein synthesis inhibition counterscreen; 300,000 tested, 12% active; max response, %; in the data active = max response mostly above about 13%, no sharp cut-off; inactive = mostly below about 14%; also: read at 38.3 µM for the half of the compounds with a filed dose; 0% is about no effect
AMA1-RON2 inh: qHTS for Inhibitors of AMA1-RON; Towards Development of Antimalarial Drug Lead: Primary Screen; AlphaScreen AMA1-biotinylated RON2 peptide binding; Plasmodium falciparum AMA1 (3D7) - RON2 peptide interaction; Potency, µM (highest dose often 58.2 µM), for inactives: at the highest dose activity change, negative = inhibition, actives largely listed as inhibitors; 360,000 tested, 0.2% active;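 also: potency is read from the fitted curve at half-maximal effect; 0% = vehicle wells and -100% = peptide control; nearly all actives have a fitted effect of over 45% in size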
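AMA1 (3D7) with his tag at 25 nM final met compounds first, then biotinylated RON2 peptide at 25 nM; detection used donor plus acceptor beads, 10 µg/mL apiece, read by AlphaScreen after 30 min at room temperature.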
HCV inhibitor: qHTS Assay for Inhibitors of Hepatitis C Virus (HCV); 340,000 tested, 3.4% active; Potency, µM (highest dose often 41.8 µM), for the others: at the highest dose activity change, negative = inhibition, most hits filed as inhibitors; AID 651820, 2012; Huh7.5.1 HCVcc-Cre infection, luciferase reporter, 44 h; also: potency is read from the fitted curve at half-maximal effect; % is scaled to controls: 0 for no effect and ±100 for the full control effect
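Luciferase read-out (15 sec integration) after a 15 min room-temperature substrate step quantifies HCVcc-Cre infection. Cells, 1,000 per well, had compound added 4 h post-plating, then virus at ~0.5 moi, and were cultured 44 h.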
Starred values were filed as active, the others as inactive; u = inconclusive; x = no result shown; [ ] = remark or other dose. Unless noted, calls follow the shape of the dose curve; as a rule, active = well fitted curve in the direction sought with a large enough effect; inconclusive = small, poorly fitted or top-dose-only effect, or another doubt; inactive = no such curve, though single readings can be large; an effect the other way counts as inactive or inconclusive.

SMILES | Shiga inhibitor | Pf growth 48h | Pf growth 96h | CHX counter | AMA1-RON2 inh | HCV inhibitor
O=C1NC(=Nc2ccccc2)S/C1=C\c1ccccc1 | x | -21.1% | 0.2% | 19.2* | -8.2% | 0.1%
Cc1cccc(C(=O)NCCC(=O)Nc2ccc(F)c([N+](=O)[O-])c2)c1 | -11.7 | -21.7% | -23.9% | -4.8 | -0.4% | -8.4%
Cc1ccc(N/C=C/c2onc(C)c2[N+](=O)[O-])cc1 | 117.4* | 103.4% | 95.3% | 74.5* | -2.6% | 6.0%
COc1cccc(C(=O)C2CCCN(Cc3ccccn3)C2)c1 (configuration not stated) | 3.2 | u | 19.5% | -2.2 | 81.0% | -3.8%
O=C(NC(=O)c1c(F)cccc1F)Nc1cc(Cl)c(F)c(Cl)c1F | -5.3 | u | -27.8% | -6.8 | 2.8% | 9.3%
CCCCNC(=O)Cn1c(=O)n(C)c2ccccc21 | 16.9 | 17.2% | 7.38µM* | -2.8 | -6.5% | 16.8%
COc1cccc(N2CCN(C(=O)c3ccc4ccccc4c3)CC2)c1 | x | 45.4% | u | x | -27.0% | u
CN(C)/C=C1\N=C(c2ccccc2)OC1=O | 19.1 | 27.4% | 34.5% | 15.4* | 13.6% | u
CS(=O)(=O)c1ccc(Cl)c(NC(=O)COC(=O)C23CC4CC(CC(C4)C2)C3)c1 | x | 5.22µM* | 8.28µM* | x | 3.9% | -4.9%
O=C(COc1ccccc1)NCC(=O)N/N=C/c1ccc(Cl)cc1 | -5.3 | -3.3% | -9.7% | 2.0 | -4.3% | -4.8%
CC(C)C1(CCNC(=O)c2cccs2)CCOC(C)(C)C1 (configuration not stated) | -13.1 | u | u | -2.4 | 3.0% | 10.5%
CN1CCN(c2nc(-c3ccncc3)nc3ccccc23)CC1 | -1.7 | 9.28µM* | x | -5.2 | -16.8% | u
CCN(CC)c1ccc(C=Nc2ccc(OC)c(S(=O)(=O)N3CCOCC3)c2)c(O)c1 | x | 11.2% | -24.7% | x | -3.6% | -6.1%
CCOC(=O)[C@H]1[C@H]2COc3ccc(C)cc3[C@@H]2N2C(=O)CN(C)C(=O)[C@@]12C | x | x | x | x | 6.0% | 12.5%
COc1cccc(NC(=O)c2ccc(N3C(=O)C4CCC(C)CC4C3=O)cc2)c1 (configuration not stated) | x | x | x | x | 14.0% | 24.2%
CN1C(=O)C(c2nnc(Nc3cccc4ccccc34)s2)C2CC1(C)Oc1ccccc12 (configuration not stated) | -3.2 | u | 4.65µM* | -1.8 | -21.6% | u
O=C(NCC1CCCO1)c1ccc(N2CCCCC2)c([N+](=O)[O-])c1 (configuration not stated) | 44.5* | 6.0% | u | 43.0* | -4.0% | 1.0%
CCOc1cc(S(=O)(=O)NCCc2cccc(C)c2)c(OCC)cc1-n1cnnn1 | -4.7 | 9.28µM* | 6.57µM* | 4.7 | 3.9% | -17.4%
COc1ccc2cc(C(N)=O)/c(=N\NC(=O)c3ccccc3)oc2c1 | 68.3* | 25.8% | 39.0% | 43.6* | 82.6% | -5.2%
CC(C)(C)NC(=O)C(c1cccs1)N(CC1CCCO1)C(=O)c1ccc(-c2ccccc2)[nH]1 (configuration not stated) | 2.7 | 13.1µM* | 478.0% | 7.0 | u | u
CSc1ccccc1OCc1cc(C(=O)N(Cc2nccn2C)C(C)C)no1 | 36.7 | 1.3% | 7.3% | 28.5* | -1.3% | -2.9%
CCCn1cnc2cc(NCc3cccc(OC)c3O)ccc21 | 126.1* | 72.3% | 2.2% | 37.3* | 31.0% | -29.6%
COC(=O)[C@@]1(Cc2ccccc2)[C@H]2C(=O)N(Cc3ccccc3)C(=O)[C@H]2[C@H]2CN=C(SC)N21 | x | x | x | x | 4.0% | 9.4%
Cc1ccc([N+](=O)[O-])c(OCc2ncc(Cl)n2C)c1 | 72.0* | 48.7% | 10.8% | 38.7* | -15.8% | -8.4%
CCc1cc(/C(Cc2ccccn2)=N\Nc2ccccc2)c(O)cc1O | 27.9 | 0.0% | u | 1.8 | 86.9% | -11.1%
SMILES | Shiga inhibitor | Pf growth 48h | Pf growth 96h | CHX counter | AMA1-RON2 inh | HCV inhibitor
CC1CCCN(c2ccc(C(=O)NCc3ccco3)cc2[N+](=O)[O-])C1 (configuration not stated) | 60.0* | 4.15µM* | u | 7.1 | -27.4% | u
Cc1cccc(N=C2NC(=O)/C(=C\c3cccs3)S2)c1 | 67.5* | 30.4% | 13.9% | 33.7* | 16.7% | 2.0%
N#C/C(=C(\O)c1cc(Cl)sc1Cl)c1nc2ccccc2[nH]1 | -4.0 | 9.0% | 14.4% | -6.4 | 71.9% | -5.1%
CC(C)Oc1cccc(C(=O)Nc2ccc(Br)cc2F)c1 | 106.6* | 343.0% | 1.5% | 65.2* | 21.9% | u
CN(CC(=O)Nc1ccc(OC(F)(F)F)cc1)C(=O)/C=C/c1cc2c(cc1[N+](=O)[O-])OCO2 | x | -17.6% | 3.1% | x | -4.1% | u
COc1ccc(-c2nc(SC)n(S(=O)(=O)c3ccccc3)n2)cc1 | 96.0* | 82.8% | x | 27.9* | -4.9% | 16.0%
COc1ccc(CCN2C(=O)COc3ccccc3C2C(=O)NC(C)(C)C)cc1OC (configuration not stated) | x | x | x | x | 13.4% | x
CCC(=O)n1nc(-c2ccccc2)nc1NCc1ccccc1 | 70.7* | 20.7% | 99.8% | 23.2* | 32.3% | 9.7%
COc1ccc(CNC(=O)c2cc3ccccc3oc2=O)cc1 | 2.6 | 29.6% | 151.5% | -2.3 | 0.0% | 9.8%
CN(C)N=Nc1ccc(S(N)(=O)=O)cc1 | -5.5 | 34.6% | 56.6% | -3.7 | 0.1% | 6.9%
O=C1c2ccccc2C(=O)N1Cc1nc2ccccc2c(=O)n1-c1ccc(Br)cn1 | 0.7 | 28.5% | 7.38µM* | -4.1 | -7.7% | 15.6%
CCN1CCN(CCCNC(=O)c2ccc3c(=O)n(CCc4ccccc4)c(=O)[nH]c3c2)CC1 | 27.1 | u | u | -3.2 | -7.8% | 10µM*
CC1CN(C(=O)/C=C/c2ccc([N+](=O)[O-])s2)CC(C)O1 (configuration not stated) | -14.5 | u | u | 14.8 | -5.8% | u
CNC(=O)c1ccc(NC(=O)c2ccccc2OCc2c(C)noc2C)cc1 | x | x | x | x | 2.6% | x
O=C(c1ccco1)N1CCN(c2nc3ccccc3n3nnnc23)CC1 | 35.9* | -24.6% | u | 23.5* | 4.1% | -3.4%
CC(C)C(c1nnnn1C1CCCC1)N1CCCc2ccccc21 (configuration not stated) | 2.9 | 13.1µM* | -15.3% | 0.4 | -21.5% | -15.7%
Cc1cnc(NC(=O)c2sc3ccccc3c2Cl)s1 | 63.5* | 234.9% | 208.3% | 57.2* | 81.9% | -4.7%

Source: PubChem BioAssay (National Center for Advancing Translational Sciences (NCATS))
